# Assay results: PubChem BioAssay (NCATS)
# Records with an inconclusive call do not appear. The source made the active and inactive calls. Unless noted, calls follow the shape of the dose curve; as a rule, active = well fitted curve in the direction sought with a large enough effect; inconclusive = small, poorly fitted or top-dose-only effect, or another doubt; inactive = no such curve, though single readings can be large; an effect the other way counts as inactive or inconclusive.
# What was measured:
# [1] = target: Lysosomal acid glucosylceramidase (Homo sapiens) (UniProt P04062); assay: Glucocerebrosidase-p2 (AID 348; in the data active = potency below about 10 µM; also: potency is read from the fitted curve at half-maximal effect); conditions: purified GBA, blue fluorogenic substrate, 40 min
# Sequence of Lysosomal acid glucosylceramidase (Homo sapiens) (P04062 whole entry, looked up): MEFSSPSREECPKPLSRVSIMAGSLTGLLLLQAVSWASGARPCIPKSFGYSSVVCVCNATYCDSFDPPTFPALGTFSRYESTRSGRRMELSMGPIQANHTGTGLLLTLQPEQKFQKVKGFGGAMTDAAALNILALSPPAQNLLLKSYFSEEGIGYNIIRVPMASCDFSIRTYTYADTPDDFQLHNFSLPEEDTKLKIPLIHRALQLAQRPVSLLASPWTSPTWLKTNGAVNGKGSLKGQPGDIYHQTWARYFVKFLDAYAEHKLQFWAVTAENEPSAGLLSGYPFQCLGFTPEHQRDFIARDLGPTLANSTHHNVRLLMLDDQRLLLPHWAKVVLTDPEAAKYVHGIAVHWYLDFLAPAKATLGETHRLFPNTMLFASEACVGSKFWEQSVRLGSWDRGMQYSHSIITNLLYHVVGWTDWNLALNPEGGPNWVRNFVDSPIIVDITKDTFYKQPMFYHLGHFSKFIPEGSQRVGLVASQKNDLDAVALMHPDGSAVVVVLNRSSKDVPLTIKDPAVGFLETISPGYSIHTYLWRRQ
# Procedure, shortened: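 Compounds titrated from 0.6 nM upwards against 0.2 nM enzyme in pH 5.9 citric acid/KH2PO4, taurocholate, tween-20; blue fluorogenic substrate 80 uM, 40 min room temperature, stopped and read Ex 365/Em 440 for AC50.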
# [2] = AP1 Signaling Pathway (AID 357; active = well fitted curve in either direction with a large enough effect, not every such curve was filed as active;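 also: ME-180 reporter cells stimulated with EGF at its EC50 level; % is scaled to controls: 0 for no effect and ±100 for the full control effect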); conditions: ME-180 AP-1-bla reporter, EGF-induced, beta-lactamase ratio, 5 h; at 7.69 µM (top of the series) unless noted
# Procedure, shortened: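 In this screen, ME-180 cells in Opti-MEM with 0.5% dialyzed FBS received EC50 EGF and compound titrations for 5 h. AP-1 reporter beta-lactamase was detected via CCF4 ratio, giving AC50 for positive and negative modulators.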
# [3] = NFAT Signaling Pathway (AID 444; active = well fitted curve in either direction with a large enough effect, not every such curve was filed as active;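 also: carbachol stimulus at about its EC50 of 1 µM final; % is scaled to controls: 0 for no effect and ±100 for the full control effect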); conditions: Jurkat NFAT-bla M1, carbachol, beta-lactamase ratio, 5 h; at 7.69 µM (top of the series) unless noted
# Procedure, shortened: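 Jurkat cells with NFAT-driven β-lactamase reporter and co-expressed M1 receptor, stimulated with carbachol (final 1 uM, ~EC50), compound titration, 5 h at 37 °C. CCF4 loaded 1 h at RT; 460/530 nm ratio gave %activity and AC50.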
# [4] = Stat Signaling Pathway (AID 446; active = well fitted curve in either direction with a large enough effect, not every such curve was filed as active;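 also: ME-180 cervical cancer cells given 40 pM IL-6 alongside compound; SIE-controlled beta-lactamase reporter measured as 460/530 nm FRET emission ratio; % is scaled to controls: 0 for no effect and ±100 for the full control effect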); conditions: ME-180 (cervical carcinoma) SIE beta-lactamase reporter, IL-6 stimulated, 5 h; at 7.69 µM (top of the series) unless noted
# Procedure, shortened: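 IL-6/STAT signaling read in ME-180 cells via an SIE beta-lactamase reporter. Stimulus was 40 pM IL-6 (its AC50) for 5 hrs, so both activation and inhibition register.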
# [5] = target: Glucocorticoid receptor (Homo sapiens) (UniProt P04150); assay: GR-EFC Redistribution (AID 451; calls by dose curve; also: potency is read from the fitted curve at half-maximal effect); conditions: CHO-K1 GR-EFC translocation, beta-gal luminescence, 2 h
# Sequence of Glucocorticoid receptor (Homo sapiens) (P04150 whole entry, looked up, the tested form may be a part): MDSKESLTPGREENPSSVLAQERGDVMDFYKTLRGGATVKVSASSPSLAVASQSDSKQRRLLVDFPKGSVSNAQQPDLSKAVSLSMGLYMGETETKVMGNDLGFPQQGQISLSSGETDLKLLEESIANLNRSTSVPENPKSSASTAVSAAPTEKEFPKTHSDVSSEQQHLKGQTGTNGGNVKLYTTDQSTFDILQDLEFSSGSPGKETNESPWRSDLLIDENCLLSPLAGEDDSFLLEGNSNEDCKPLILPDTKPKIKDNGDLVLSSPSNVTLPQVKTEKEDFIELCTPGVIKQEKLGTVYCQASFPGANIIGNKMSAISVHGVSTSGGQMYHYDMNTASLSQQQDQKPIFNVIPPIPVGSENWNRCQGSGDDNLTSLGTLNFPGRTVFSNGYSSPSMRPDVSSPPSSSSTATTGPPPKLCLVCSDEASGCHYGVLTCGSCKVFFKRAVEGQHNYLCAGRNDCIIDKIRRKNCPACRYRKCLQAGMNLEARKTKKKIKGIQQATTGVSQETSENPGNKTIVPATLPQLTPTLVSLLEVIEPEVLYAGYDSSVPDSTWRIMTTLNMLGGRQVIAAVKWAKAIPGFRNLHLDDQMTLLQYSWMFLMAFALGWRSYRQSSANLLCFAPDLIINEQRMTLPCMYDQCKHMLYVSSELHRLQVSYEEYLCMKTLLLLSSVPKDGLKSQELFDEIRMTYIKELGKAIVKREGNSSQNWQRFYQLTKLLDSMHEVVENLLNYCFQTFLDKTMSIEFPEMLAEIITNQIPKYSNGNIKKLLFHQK
# Procedure, shortened: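 CHO-K1 cells expressing nuclear EA and GR-ED fragments of b-gal; compounds titrated up to 46 uM final, 2 h at 37 C. GR nuclear translocation read as complemented b-gal luminescence after 1 h RT detection.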
# [6] = target: Mitogen-activated protein kinase 10 (Mus musculus) (UniProt Q61831); assay: JNK3 AlphaScreen Assay (AID 530; active = well fitted curve in either direction with a large enough effect, not every such curve was filed as active;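 also: kinase came from lysate of stimulated human HepG2 cells; signal reports phosphorylation of biotinylated GST-cJun 1-79 at Ser73 with 10 µM ATP; % is scaled to controls: 0 for no effect and ±100 for the full control effect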); conditions: JNK3 lysate, c-Jun phosphorylation; series mostly up to 57.1 µM
# Procedure, shortened: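 qHTS format: compounds tested as titrations against IL-1beta/TNF-alpha-activated HepG2 lysate JNK3 with biotin-GST-cJun substrate and 10 uM ATP at room temperature. Loss of anti-phospho-cJun AlphaScreen signal indicates inhibition.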
# [7] = target: 3',5'-cyclic-AMP phosphodiesterase 4B (Homo sapiens) (UniProt Q07343); assay: qHTS Assay for Inhibitors of PDE-IV (AID 607; active = well fitted activation curve with a large enough effect in the main read-out, with a control signal flat, not every such curve was filed as active; also: % of control where 0% means no effect); conditions: HEK293 ACTOne CNG channel cells, membrane potential fluorescence; series mostly up to 22.9 µM
# Sequence of 3',5'-cyclic-AMP phosphodiesterase 4B (Homo sapiens) (Q07343 whole entry, looked up): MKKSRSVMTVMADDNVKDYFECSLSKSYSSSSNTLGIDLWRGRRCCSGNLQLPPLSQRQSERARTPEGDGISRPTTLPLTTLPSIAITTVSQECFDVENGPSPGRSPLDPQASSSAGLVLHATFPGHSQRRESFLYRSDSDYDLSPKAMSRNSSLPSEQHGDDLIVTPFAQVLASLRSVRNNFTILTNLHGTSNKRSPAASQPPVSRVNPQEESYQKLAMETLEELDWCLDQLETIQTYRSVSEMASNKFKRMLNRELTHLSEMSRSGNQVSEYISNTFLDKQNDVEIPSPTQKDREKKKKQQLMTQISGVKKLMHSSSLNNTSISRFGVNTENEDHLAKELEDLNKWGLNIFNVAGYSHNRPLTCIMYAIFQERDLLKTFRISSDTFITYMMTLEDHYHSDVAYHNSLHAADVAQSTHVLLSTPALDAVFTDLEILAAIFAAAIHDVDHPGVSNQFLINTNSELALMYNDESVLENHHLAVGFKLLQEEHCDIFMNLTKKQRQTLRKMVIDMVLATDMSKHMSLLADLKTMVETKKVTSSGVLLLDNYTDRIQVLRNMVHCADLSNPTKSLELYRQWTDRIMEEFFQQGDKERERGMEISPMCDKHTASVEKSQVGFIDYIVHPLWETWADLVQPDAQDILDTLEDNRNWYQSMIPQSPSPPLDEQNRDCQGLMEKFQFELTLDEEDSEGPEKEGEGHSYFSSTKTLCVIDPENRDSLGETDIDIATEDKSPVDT
# Procedure, shortened: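 Live HEK293 cells with a modified cyclic nucleotide-gated (CNG) channel report intracellular cAMP via membrane-potential dye fluorescence (ex 535/em 590 nm). Endogenous PDE-IV was targeted. Compounds were tested at up to 22.9 uM final; RO 20-1724 100 uM served as control.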
# [8] = target: Cytochrome P450 3A4 (Homo sapiens) (UniProt P08684); assay: qHTS Assay for Inhibitors and Substrates of Cytochrome P450 3A4 (AID 884); conditions: recombinant CYP3A4, Luciferin-PPXE luminescence; series mostly up to 57.1 µM; also: % is scaled to controls: 0 for no effect and ±100 for the full control effect; nearly all actives have a fitted effect of over 50% in size
# Sequence of Cytochrome P450 3A4 (Homo sapiens) (P08684 whole entry, looked up): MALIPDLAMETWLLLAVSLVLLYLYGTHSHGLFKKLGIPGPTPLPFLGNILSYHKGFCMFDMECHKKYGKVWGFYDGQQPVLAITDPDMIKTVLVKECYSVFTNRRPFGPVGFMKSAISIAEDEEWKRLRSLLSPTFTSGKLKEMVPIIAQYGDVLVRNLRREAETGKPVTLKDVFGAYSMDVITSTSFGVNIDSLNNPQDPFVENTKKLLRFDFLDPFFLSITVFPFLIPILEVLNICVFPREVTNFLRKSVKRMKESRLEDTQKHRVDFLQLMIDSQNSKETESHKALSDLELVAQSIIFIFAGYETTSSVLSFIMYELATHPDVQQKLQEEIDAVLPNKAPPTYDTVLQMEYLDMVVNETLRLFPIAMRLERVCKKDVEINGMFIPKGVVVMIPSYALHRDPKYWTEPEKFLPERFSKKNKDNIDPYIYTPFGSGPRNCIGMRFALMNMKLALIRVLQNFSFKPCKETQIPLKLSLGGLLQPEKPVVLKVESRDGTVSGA
# Procedure, shortened: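 20 nM human CYP3A4 with 25 uM Luciferin-PPXE (at KM) in 200 mM KPO4, preincubated 10 min with compound; NADPH regeneration started a 60 min RT reaction. Luciferin detected by luminescence, normalized to 57 uM ketoconazole as full inhibition.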
# [9] = target: Cytochrome P450 3A4 (Homo sapiens) (UniProt P08684); assay: qHTS Assay for Activators of Cytochrome P450 3A4 (AID 885); conditions: recombinant CYP3A4, Luciferin-PPXE luminescence, 60 min; series mostly up to 57.1 µM; also: potency is read from the fitted curve at half-maximal effect; nearly all actives have a fitted effect of over 65% in size
# Procedure, shortened: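 Quantitative HTS format: compounds preincubated with 20nM human CYP3A4 and Luciferin-PPXE substrate at KM, reaction started by NADPH regeneration, stopped after 60 min, luciferase luminescence read 20 min later.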
# [10] = Primary qHTS for small molecule stabilizers of the endoplasmic reticulum resident proteome: Secreted ER Calcium Modulated Protein (SERCaMP) assay (AID 1508630); conditions: SH-SY5Y GLuc-SERCaMP (Gaussia luciferase released on ER calcium loss) secretion, thapsigargin, luminescence; series mostly up to 38.4 µM; also: % is scaled to controls: 0 for no effect and ±100 for the full control effect
# Procedure, shortened: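 GLuc-SERCaMP-expressing SH-SY5Y cells, pretreated 16 h with compound, are challenged with thapsigargin to empty ER calcium stores; after 4 h, coelenterazine is added directly to the medium and luminescence is imaged.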
# [11] = target: Cytochrome P450 1A2 (Homo sapiens) (UniProt P05177); assay: p450-cyp1a2 (AID 410; calls by dose curve; also: potency is read from the fitted curve at half-maximal effect); conditions: recombinant CYP1A2, luciferin-ME demethylation, luminescence; series mostly up to 57 µM
# Sequence of Cytochrome P450 1A2 (Homo sapiens) (P05177 whole entry, looked up): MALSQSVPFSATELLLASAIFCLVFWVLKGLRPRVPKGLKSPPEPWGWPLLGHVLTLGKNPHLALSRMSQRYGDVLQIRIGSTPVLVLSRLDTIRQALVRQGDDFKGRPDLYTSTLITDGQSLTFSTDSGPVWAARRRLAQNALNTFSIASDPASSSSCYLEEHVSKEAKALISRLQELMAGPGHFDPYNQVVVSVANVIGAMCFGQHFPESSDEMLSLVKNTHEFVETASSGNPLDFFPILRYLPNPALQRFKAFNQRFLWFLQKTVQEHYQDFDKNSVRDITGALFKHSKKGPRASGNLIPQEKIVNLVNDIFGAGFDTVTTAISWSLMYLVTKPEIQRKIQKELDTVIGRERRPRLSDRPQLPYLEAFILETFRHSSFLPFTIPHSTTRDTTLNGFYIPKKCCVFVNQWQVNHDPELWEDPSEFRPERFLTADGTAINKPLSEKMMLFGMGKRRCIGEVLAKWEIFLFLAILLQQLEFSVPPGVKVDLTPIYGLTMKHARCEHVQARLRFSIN
# Procedure, shortened: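 Human CYP1A2 (20nM) demethylated Luciferin-ME at its Km (100uM) in 100mM KPO4. After 10 min compound preincubation, NADPH regeneration ran the reaction 60 min at room temperature. Luciferin was read by luminescence, normalized to 57 uM furafylline.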
# [12] = target: Glucocorticoid receptor (Homo sapiens) (UniProt P04150); assay: GR-GFP Redistribution (AID 450;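 active = compounds whose dose series gives a full or clear partial fitted curve of increased nuclear translocation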; also: potency is read from the fitted curve at half-maximal effect); conditions: U2OS GR-GFP nuclear translocation, laser cytometry, 2 h
# [13] = target: Cytochrome P450 2D6 (Homo sapiens) (UniProt P10635); assay: qHTS Assay for Inhibitors and Substrates of Cytochrome P450 2D6 (AID 891); conditions: recombinant CYP2D6, luciferin-ME EGE luminescence; series mostly up to 57.1 µM; also: potency is read from the fitted curve at half-maximal effect; nearly all actives have a fitted effect of over 60% in size
# Sequence of Cytochrome P450 2D6 (Homo sapiens) (P10635 whole entry, looked up): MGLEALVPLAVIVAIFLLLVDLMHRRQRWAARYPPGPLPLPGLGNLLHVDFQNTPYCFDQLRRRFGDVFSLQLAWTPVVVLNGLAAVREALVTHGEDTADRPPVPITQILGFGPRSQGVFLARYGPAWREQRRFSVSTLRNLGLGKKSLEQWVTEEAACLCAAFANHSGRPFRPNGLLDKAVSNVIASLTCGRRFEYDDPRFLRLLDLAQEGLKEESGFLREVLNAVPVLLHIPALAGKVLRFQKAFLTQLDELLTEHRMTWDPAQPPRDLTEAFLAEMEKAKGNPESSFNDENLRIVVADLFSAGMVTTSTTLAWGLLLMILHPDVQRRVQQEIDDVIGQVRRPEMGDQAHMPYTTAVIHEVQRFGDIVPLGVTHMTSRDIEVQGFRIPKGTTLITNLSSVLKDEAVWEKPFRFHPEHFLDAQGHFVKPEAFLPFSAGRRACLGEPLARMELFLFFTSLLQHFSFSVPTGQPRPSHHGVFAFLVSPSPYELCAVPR
# Procedure, shortened: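 Human CYP2D6 (5 nM) with 30 uM Luciferin-ME EGE (at Km) in 100 mM KPO4, compound preincubated 10 min, then NADPH regeneration system for 60 min at room temperature. Luciferin read by luminescence; normalized to 1.43 uM quinidine.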
# [14] = qHTS Assay for Lipid Storage Modulators (AID 1519; calls by dose curve); conditions: Drosophila S3 cells, BODIPY lipid droplet/cell ratio, laser cytometry, cells loaded with oleic acid
# Procedure, shortened: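 Cells seeded at 5,000 per well were treated with compounds over a concentration series and loaded with oleic acid (400 uM, as added). Lipid droplet fluorescence (488 nm excitation, 500-530 nm channel) was read by laser-scanning cytometry and normalized to 20 uM Triacsin C.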
# [15] = target: Dual specificity protein kinase CLK4 (Homo sapiens) (UniProt Q9HAZ1); assay: qHTS Assay for Inhibitors of CDC-like Kinase 4 (Kinase-Glo Assay) (AID 1770); conditions: recombinant Clk4, Kinase-Glo ATP depletion luminescence; series mostly up to 66.7 µM; also: % is scaled to controls: 0 for no effect and ±100 for the full control effect; nearly all actives have a fitted effect of over 65% in size
# Sequence of Dual specificity protein kinase CLK4 (Homo sapiens) (Q9HAZ1 whole entry, looked up): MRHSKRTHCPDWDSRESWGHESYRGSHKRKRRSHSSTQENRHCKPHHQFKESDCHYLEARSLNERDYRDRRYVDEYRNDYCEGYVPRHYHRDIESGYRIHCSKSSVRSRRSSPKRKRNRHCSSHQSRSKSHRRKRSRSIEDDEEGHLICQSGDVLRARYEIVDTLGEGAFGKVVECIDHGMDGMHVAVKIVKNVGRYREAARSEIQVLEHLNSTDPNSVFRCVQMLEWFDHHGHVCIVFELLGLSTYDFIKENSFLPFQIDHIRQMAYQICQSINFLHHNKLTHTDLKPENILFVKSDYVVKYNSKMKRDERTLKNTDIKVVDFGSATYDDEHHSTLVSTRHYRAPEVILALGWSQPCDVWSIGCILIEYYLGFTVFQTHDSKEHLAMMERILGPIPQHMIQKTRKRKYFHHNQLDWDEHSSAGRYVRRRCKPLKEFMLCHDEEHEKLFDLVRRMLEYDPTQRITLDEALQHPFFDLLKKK
# Procedure, shortened: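 Recombinant human Clk4 (25 nM) phosphorylated RS repeat peptide (100 uM) with 1 uM ATP in Tris pH 7.5/MgCl2/EGTA/DTT/Triton buffer for 4.5 h at room temperature. Residual ATP was quantified by Kinase-Glo luciferase luminescence.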
# [16] = target: Dual specificity protein kinase CLK4 (Homo sapiens) (UniProt Q9HAZ1); assay: qHTS Assay for Inhibitors of CDC-like Kinase 4 (ADP-Glo Assay) (AID 1771); conditions: recombinant CLK4, ADP-Glo luminescence; series mostly up to 80 µM; also: % is scaled to controls: 0 for no effect and ±100 for the full control effect; nearly all actives have a fitted effect of over 70% in size
# Procedure, shortened: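 Clk4 (25 nM) was incubated 1 hr at room temperature with 100 uM RS repeat peptide and 1 uM ATP in buffer with 2 mM MgCl2, 0.5 mM EGTA, 2.5 mM DTT. ADP formed was quantified by ADP-Glo luminescence.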
# [17] = target: Dual specificity protein kinase CLK4 (Homo sapiens) (UniProt Q9HAZ1); assay: qHTS Assay for Inhibitors of CDC-like Kinase 4 (ADP-FP Assay) (AID 1795); conditions: Transcreener ADP fluorescence polarization; series mostly up to 50 µM; also: % is scaled to controls: 0 for no effect and ±100 for the full control effect; nearly all actives have a fitted effect of over 60% in size
# Procedure, shortened: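 Recombinant human Clk4 (6.25 nM) phosphorylated RS repeat peptide (100 uM) with 1 uM ATP in Tris pH 7.5/MgCl2/EGTA/DTT/Triton buffer for one hour. ADP was quantified by Transcreener competitive fluorescence polarization against an ADP calibration curve.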
# [18] = target: Ubiquitin carboxyl-terminal hydrolase 1 (Homo sapiens) (UniProt O94782); assay: Inhibitors of USP1/UAF1: Pilot qHTS (AID 504865); conditions: purified USP1/UAF1, Ub-rhodamine cleavage fluorescence; series mostly up to 54.9 µM;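 also: rhodamine fluorescence freed from ubiquitin-rhodamine substrate followed over time; top concentration of the series differs between compounds; % is scaled to controls: 0 for no effect and ±100 for the full control effect; nearly all actives have a fitted effect of over 35% in size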
# Sequence of Ubiquitin carboxyl-terminal hydrolase 1 (Homo sapiens) (O94782 whole entry, looked up): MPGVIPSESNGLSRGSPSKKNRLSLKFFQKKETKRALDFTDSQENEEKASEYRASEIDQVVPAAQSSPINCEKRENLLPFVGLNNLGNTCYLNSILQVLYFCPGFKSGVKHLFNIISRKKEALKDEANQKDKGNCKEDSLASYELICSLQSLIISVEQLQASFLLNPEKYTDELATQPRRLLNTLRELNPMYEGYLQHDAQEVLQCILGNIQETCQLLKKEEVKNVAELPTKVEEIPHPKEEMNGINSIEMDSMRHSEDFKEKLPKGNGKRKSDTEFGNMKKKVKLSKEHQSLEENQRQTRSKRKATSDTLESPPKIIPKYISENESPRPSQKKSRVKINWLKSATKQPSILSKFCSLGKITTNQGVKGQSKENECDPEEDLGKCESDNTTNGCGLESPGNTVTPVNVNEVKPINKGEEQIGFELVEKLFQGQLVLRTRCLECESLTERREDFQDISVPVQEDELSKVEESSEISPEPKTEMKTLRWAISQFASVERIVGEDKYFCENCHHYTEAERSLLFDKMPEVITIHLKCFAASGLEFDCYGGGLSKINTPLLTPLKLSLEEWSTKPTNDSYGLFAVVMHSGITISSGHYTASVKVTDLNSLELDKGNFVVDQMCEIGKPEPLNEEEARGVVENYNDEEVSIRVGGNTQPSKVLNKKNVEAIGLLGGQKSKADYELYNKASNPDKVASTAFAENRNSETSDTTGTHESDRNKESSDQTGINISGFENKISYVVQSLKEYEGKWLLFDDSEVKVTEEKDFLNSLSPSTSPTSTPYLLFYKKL
# Procedure, shortened: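 USP1/UAF1 complex (1nM) preincubated with compound 15 min at room temperature, then Ub-Rho substrate (150nM final) added. Fluorescence read kinetically at 480/540 nm, 6 reads every 60 seconds. Buffer: 50mM HEPES pH 7.8, 0.5mM EDTA, 0.1 mg/ml BSA, 1mM TCEP, 0.01% Tween-20.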
SMILES,Potency [1],"activity change, negative = inhibition [2]","activity change, negative = inhibition [3]","activity, negative = inhibition [4]",Potency [5],outcome [6],Potency [7],Potency [8],Potency [9],Potency [10],Potency [11],Potency [12],Potency [13],"activity change, negative = inhibition ([14]; at 57.5 µM (top of the series))",max response ([14]; measured here: cell count channel max response),max response ([14]; measured here: lipid channel max response),Potency [15],Potency [16],Potency [17],Potency [18]
O=C(c1ccco1)N1CCC2(CC1)CN(c1ccc(-c3ccccc3)cc1)C2,> 11.4 µM (inactive),-23.8% (inactive),-4.82% (inactive),-21.1% (inactive),> 46 µM (inactive),inactive,inactive,inactive,3.98 µM (active),inactive,,,,,,,,,,
CNc1cc(-c2ccccc2CN(C)C)ncn1,> 11.4 µM (inactive),6.89% (inactive),-0.773% (inactive),-3.02% (inactive),> 46 µM (inactive),inactive,inactive,,,,31.6 µM (active),> 46 µM (inactive),0.631 µM (active),2.26% (inactive),7.6%,8.03%,inactive,inactive,inactive,inactive
